Records with an inconclusive call do not appear. Activity calls are given as the source filed them. Calls come from the whole dose curve; as a rule, active = well fitted inhibition curve with a large enough effect; inconclusive = small, poorly fitted or top-dose-only effect, or effect the other way; inactive = flat fitted curve, though single readings scatter.
biological target: ATP-dependent 6-phosphofructokinase (Trypanosoma brucei brucei) (UniProt O15648); experiment: qHTS Assay to Find Inhibitors of T. brucei phosphofructokinase: hit validation (AID 492961);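 note: luminescence reports ADP formed as PFK phosphorylates fructose-6-phosphate with ATP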; details: T. brucei PFK, ADP-Glo luminescence; series mostly up to 51.4 µM; activity change, negative = inhibition: at the top concentration
Sequence (O15648 whole entry, looked up): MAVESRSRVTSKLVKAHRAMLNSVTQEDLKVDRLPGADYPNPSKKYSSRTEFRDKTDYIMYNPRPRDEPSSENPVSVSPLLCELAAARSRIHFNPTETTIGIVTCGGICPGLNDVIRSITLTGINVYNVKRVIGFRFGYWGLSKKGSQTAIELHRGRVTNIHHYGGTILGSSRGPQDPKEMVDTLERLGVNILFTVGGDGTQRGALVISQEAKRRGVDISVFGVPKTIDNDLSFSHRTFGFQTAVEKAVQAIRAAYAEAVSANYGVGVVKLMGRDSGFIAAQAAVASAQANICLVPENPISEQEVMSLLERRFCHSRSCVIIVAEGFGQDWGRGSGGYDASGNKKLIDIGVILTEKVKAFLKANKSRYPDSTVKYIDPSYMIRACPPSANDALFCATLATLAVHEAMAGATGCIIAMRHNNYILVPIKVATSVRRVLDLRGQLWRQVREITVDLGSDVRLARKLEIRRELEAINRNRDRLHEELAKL
Description: NIH Molecular Libraries Probe Production Network [MLPCN] NIH Chemical Genomics Center [NCGC] Grant: 1 R03 MH092153-01 PI Name: Malcolm Walkinshaw, University of Edinburgh NCGC Assay Overview: Various species of the protozoan family Trypanosomatidae are responsible for a range of serious human diseases in tropical and subtropical areas of the world. […] Many of the disorders caused by trypanosomatids are fatal if left untreated, but most currently used drugs are inefficient and toxic. […] Oxidative metabolism involving the mitochondrial tricarboxylic acid cycle and oxidative phosphorylation are repressed in these parasites, and recent RNA interference (RNAi) experiments have shown that even partial depletion of certain individual glycolytic enzymes can lead to the death of cultured parasites. One such glycolytic enzyme, phosphofructokinase (PFK), catalyzes the formation of fructose-1,6-bisphosphate (F1,6BP) and ADP from fructose-6-phosphate (F6P) and ATP, and in many metabolic circumstances makes an important contribution to the control of flux through the glycolytic pathway. As a specific glycolytic target, PFK is particularly attractive as it catalyzes the first irreversible step in glycolysis, and structural and kinetic studies have shown very substantial and essential differences from corresponding host enzymes, allowing for the discovery of parasite-selective inhibitors. The goal of this screen is to find small-molecule inhibitors of T. brucei PFK using a biochemical assay that measures PFK activity as a function of ADP production. A luminescence-based assay for T. brucei PFK activity has been developed which uses luciferase to detect production of ADP. Traditional luciferase-based nucleotide detection reagents rely on ATP production as a direct substrate for the luciferase reaction; however, PFK catalyzes the transfer of a phosphate from ATP to F6P, resulting in the net depletion of ATP. To directly measure the ADP product of the PFK reaction, we used the ADP-Glo detection kit (Promega), which utilizes two separate reactions to 1) deplete all remaining uncatalyzed ATP and 2) convert all remaining ADP to ATP, which is then detected through a traditional luciferase-coupled reaction. Compounds were screened as a concentration-titration series that ranged from 57 uM to 0.7 nM.
NCGC Assay Protocol Summary: Substrate buffer was dispensed into white, solid 1536-well plates at 3uL/well in 0.1M triethanolamine (TEA) buffer, pH 8.0, containing final concentrations of 5 mM MgCl2, 0.01% Tween20, 0.5 mM fructose-6-phosphate (F6P) and 0.1mM ATP. Then, 23 nL of compounds or DMSO were delivered to each well using a pin tool. One uL T. brucei PFK (0.1M TEA, 0.01% Tween20, 0.1% bovine serum albumin (BSA) and 1.25nM PFK, final concentrations) was then dispensed, and plates were incubated at room temperature for 45 min. The luminescent detection reagent, ADP-Glo (Promega), was then added in two steps: the first reagent, ADP-Glo (which converts remaining uncatalyzed ATP), was added at 2.5uL/well and incubated for ten minutes at room temperature, and the second component, Kinase Detection reagent (which converts ADP to ATP as a substrate for luciferase-based luminescence), was added immediately after at 5uL/well, followed by one final ten minute room temperature incubation. The plates were measured on a ViewLux plate reader for luminescent signal using a clear filter with a one second exposure. The %Activity was determined from the corrected luminescence values. As no specific T. brucei PFK inhibitors have been identified in the literature, 1x (1.25nM) and 0x PFK enzyme controls (untreated) were included to normalize %Activity of identified inhibitors; 0x enzyme values corresponded to 100%Activity (full inhibition), while 1x PFK enzyme values were used to normalize 0%Activity (no inhibition). Concentration-response curves were fitted to the signals arising from the resulting luminescence. […]

| Structure (SMILES) | activity change, negative = inhibition |
| --- | --- |
| O=C1[C@@H]2C[C@@H]3C[C@H]1C[C@@](O)(C3)C2 | 1.22% (inactive) |
| Cc1ccc(Nc2ncccc2C(=O)O)cc1C | -3.22% (inactive) |
| COc1cc2c(cc1O)CCN[C@@]21CS[C@H]2c3c(OC(C)=O)c(C)c4c(c3C(COC1=O)N1C2C2c3c(cc(C)c(OC)c3O)CC([C@@H]1O)N2C)OCO4 (stereo not given in full) | 13.3% (inactive) |
| C/C=C1/NN(CCCN2CCN(c3cccc(Cl)c3)CC2)C(=O)N1CCOc1ccccc1 | -15% (inactive) |
| CCOC(=O)C(CCc1ccccc1)NC(C)C(=O)N1Cc2cc(OC)c(OC)cc2CC1C(=O)O (stereo not given) | -6.15% (inactive) |
| CCC(=O)OC1C(N(C)C)CC(C)O[C@H]1O[C@H]1[C@H](C)[C@@H](O[C@H]2CC(OC)[C@@H](O)C(C)O2)[C@H](C)C(=O)O[C@@H](CC)[C@](C)(O)[C@@H](O)[C@H](C)C(=O)[C@@H](C)C[C@]1(C)O (stereo not given in full) | -3.62% (inactive) |
| CCCCCCCCCCCCCCCC(=O)OC[C@H](O)[C@H]1OC[C@@H](O)[C@@H]1O | 1.72% (inactive) |
| CC12C=CC(=O)C=C1[C@@H](F)CC1C2C(O)CC2(C)C1CC[C@]2(O)C(=O)CO (stereo not given in full) | 10.1% (inactive) |
| C[C@]12CCC(=O)C=C1[C@@H]1C[C@H]1[C@H]1[C@@H]3[C@@H]4C[C@H]4[C@@]4(CCC(=O)O4)[C@@]3(C)CC[C@@H]12 | 11.7% (inactive) |
| CC(C)(C)C(=O)OCC(=O)C1CCC2C3CCC4=CC(=O)CCC4(C)C3CCC12C (stereo not given) | -15% (inactive) |
| CO/N=C(/C(=O)N[C@@H]1C(=O)N2C(C(=O)O)=C(CSc3cnns3)CS[C@H]12)c1csc(N)n1 | 1.58% (inactive) |
| C=CC1CN2CCC1CC2[C@@H](O)c1ccnc2ccc(OC)cc12 (stereo not given in full) | -3.46% (inactive) |
| C=CCN1CC(C(=O)N(CCCN(C)C)C(=O)NCC)CC2c3cccc4[nH]cc(c34)CC21 (stereo not given) | -0.213% (inactive) |
| O=C(O)C(O)c1ccccc1 (stereo not given) | 2.97% (inactive) |
| CN(C)CC/C=C1\c2ccccc2COc2ccc(CC(=O)O)cc21 | 12.8% (inactive) |
| CC(c1ncncc1F)[C@](O)(Cn1cncn1)c1ccc(F)cc1F (stereo not given in full) | -5.24% (inactive) |
| CCN(CC)C(=O)[C@@]1(c2ccccc2)C[C@@H]1CN | 3.37% (inactive) |
| O=C(O)C[CH2][Ge](=[O])[O][Ge](=[O])[CH2]CC(=O)O | 2.5% (inactive) |
| Cc1cnc(C(=O)O)cn1 | -19.2% (inactive) |
| COc1cccc2c1C(=O)c1c(O)c3c(c(O)c1C2=O)C[C@@](O)(C(=O)CO)C[C@@H]3OC1CC(N)C(O)C(C)O1 (stereo not given in full) | -3.71% (inactive) |

| Structure (SMILES) | activity change, negative = inhibition |
| --- | --- |
| C[C@H](CN1c2ccccc2Sc2cccnc21)N(C)C | -7.73% (inactive) |
| Nc1ncn(C2C[C@H](O)[C@@H](CO)O2)c(=O)n1 (stereo not given in full) | -6.37% (inactive) |
| CNC1C(O)C(OC2C(NC(=O)C(O)CN)CC(N)C(OC3OC(CN)C(O)C(O)C3O)C2O)OCC1(C)O (stereo not given) | -8.46% (inactive) |
| O=c1ccn(C2OC(COP(=O)(O)OC3C(CO)OC(n4ccc(=O)[nH]c4=O)C3O)C(O)C2O)c(=O)[nH]1 (stereo not given) | -14.2% (inactive) |
| Nc1nc2[nH]cc(CCc3ccc(C(=O)NC(CCC(=O)O)C(=O)O)cc3)c2c(=O)[nH]1 (stereo not given) | 6.73% (inactive) |
| O=c1[nH]c(=O)n(C2C[C@H](O)[C@@H](CO)O2)cc1C(F)(F)F (stereo not given in full) | -8.39% (inactive) |
| CC(=O)N1CC(O)CC1C(=O)O (stereo not given) | -6.08% (inactive) |
| CNC1CCc2cc(OC)c(OC)c(OC)c2-c2ccc(OC)c(=O)cc21 (stereo not given) | -7.48% (inactive) |
| CC[C@@H]1/C=C(\C)C[C@H](C)C[C@H](OC)[C@H]2O[C@@](O)(C(=O)C(=O)N3CCCC[C@H]3C(=O)O[C@H](/C(C)=C/[C@@H]3CC[C@H](Cl)[C@H](OC)C3)[C@H](C)[C@@H](O)CC1=O)[C@H](C)C[C@@H]2OC | -3.95% (inactive) |
| O=C(O)[C@H]1C[C@@H](CP(=O)(O)O)CCN1 | -7.21% (inactive) |
| CC(=O)NC[C@@H]1CN(c2ccc(N3CCOCC3)c(F)c2)C(=O)O1 | 2.46% (inactive) |
| Cc1ccc(/C=C2/C(=O)C3(C)CCC2C3(C)C)cc1 (stereo not given) | -2.09% (inactive) |
| CCCC(=O)O[C@]1(C(=O)COC(C)=O)CC[C@H]2C3C[C@H](F)C4=CC(=O)C=CC4(C)[C@@]3(F)[C@@H](O)CC21C (stereo not given in full) | -5.96% (inactive) |
| COC(=O)C1[C@@H](OC)C(OC(=O)COc2ccc(OC)cc2)C[C@@H]2CN3CCc4c([nH]c5cc(OC)ccc45)[C@H]3C[C@H]12 (stereo not given in full) | 4.08% (inactive) |
| C=C1C(n2cnc3c(=O)[nH]c(N)nc32)C[C@H](O)[C@H]1CO (stereo not given in full) | 0% (inactive) |
| NC(=O)c1ncn(C2OC(CO)C(O)C2O)c1N (stereo not given) | -0.759% (inactive) |
| CC1CCC(C(C)C)C(O)C1 (stereo not given) | -15.4% (inactive) |
| CCCSS/C(CCO)=C(/C)N(C=O)Cc1cnc(C)nc1N | -12.3% (inactive) |
| Nc1nc(/C(=C/CC(=O)O)C(=O)NC2C(=O)N3C(C(=O)O)=CCSC23)cs1 (stereo not given) | -20.9% (inactive) |
| CC(=O)OCC(=O)[C@@]1(O)CCC2C3C[C@H](C)C4=CC(=O)C=CC4(C)C3C(O)CC21C (stereo not given in full) | -1.35% (inactive) |

— PubChem BioAssay (NCATS)
